From PubChem BioAssay AID1463 (National Center for Advancing Translational Sciences (NCATS), 2008)
Hit rate of the full screen: of about 280,000 compounds, about 2,600 (0.93%) were called active. Another 8% or so got no clear call; they are omitted. The list comes from a sample in which actives are over-represented; it also holds similar structures and randomly drawn compounds. Unmarked numbers belong to inactive results. The call rests on the fitted dose curve; in most records, active means well fitted curve in the direction sought with a large enough effect; inconclusive means small, poorly fitted or top-dose-only effect; inactive means flat fitted curve, though single readings scatter.

assay: Counterscreen qHTS for Inhibitors of Tau Fibril Formation, Fluorescence Polarization; settings: tau K18 P301L Alexa594 fluorescence, heparin fibrillization; series mostly up to 57.7 µM; activity change, negative = decrease: at the top concentration; further: nearly all actives have a fitted effect of over 55% in size
Summary of the method: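 Human tau K18 P301L (15 uM unlabeled, 0.24 uM Alexa 594-labeled) in 100 mM sodium acetate pH 7 with 20 uM heparin, 6 hr at 37 C. ThT 30 uM added, 1 hr ambient; Alexa 594 FP and total fluorescence read at 555/632 nm.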
On the % scale 0 is the no-effect control and ±100 the full control effect; potency means the concentration at half of the fitted maximal effect; tags describe the fitted curve by direction and shape or compound fluorescence and quenching.

Structure (SMILES)	activity change, negative = decrease [%]	Potency
COc1ccc(Br)cc1C1CC(=O)Nc2c1c(C)nn2-c1nc(C)cc(C)n1 (stereo unspecified)	2.83	
Cc1cccc(N2CCN(C(=O)CCSCc3ccccc3F)CC2)c1C	-13.6	
O=C(NNc1c2ccccc2nc2ccccc12)c1cc2ccccc2cc1O		4.47 µM [quencher] (active)
Cc1ccc(NC(=O)CSc2nc3ccccc3c3nc(CCn4cncc4C)nn23)cc1F	4.76	
Cc1ccc(S(=O)(=O)NCc2nc3nc(C)cc(C)n3n2)cc1	-11	
CN(C)c1ccc(C(CNC(=O)c2ccc(F)cc2)c2c[nH]c3ccccc23)cc1 (stereo unspecified)		25.1 µM [quencher] (active)
COc1ccc(-c2csc(NC(=O)c3ccc(N4C(=O)CCC4=O)cc3)n2)cc1OC	-6.64	
COc1ccc(Cl)cc1NC(=O)c1sc2nc3c(cc2c1N)CN(C)CC3		10 µM [quencher] (active)
Cc1cccc(-n2ncc(C(=O)N3CCN(c4ccc(Cl)cc4)CC3)c2C2CCN(C(=O)OC(C)(C)C)CC2)c1	-17.5	
CCOc1cc(-c2cc(-c3ccc(OC)cc3)nc(N)c2C#N)ccc1O	-26	
C=C(C)COc1ccc(-c2n[nH]c(C)c2-c2ccccc2OC)c(O)c1		17.8 µM [quencher] (active)
CCCOc1ccc(-c2cccc(NS(=O)(=O)c3ccccc3)c2)nn1	-27.7	
Cc1cccc(C(=O)N2c3nc(-c4ccco4)nn3C3(CCCCC3)[C@@H]3CCCC[C@@H]32)c1	-1.79	
COc1ccccc1CNC(=O)c1ccc(-n2c(C)cc3c2CCCC3)cc1	-3.95	
Oc1ccc(N2CCN(C(=S)NCc3ccccc3)CC2)cc1	-22.2	
Cc1cccc(NC(=O)c2ccc(F)c(S(=O)(=O)N(C)C3CCCCC3)c2)c1	-29.8	
Cc1cccc(CCNC(=O)c2ccc3c(c2)nc2n3CCC(C)C2)c1 (stereo unspecified)	-12.3	
CCOC(=O)C1CCCN(C(=O)c2ccc3c(c2)sc2nc(-c4ccc(CC)cc4)cn23)C1 (stereo unspecified)	2.07	
CCOC(=O)c1c(C)[nH]c(CCC(=O)NCCCN2CCN(c3cc(C)ccc3C)CC2)c1C	-23.4	
CN(c1ccc(OCC(=O)NC2=NCCS2)cc1)S(=O)(=O)c1ccc(F)cc1	-15	
O=C(NC1CC1)c1ccc2c(c1)NC(=O)c1ccccc1S2	-16.6	
COc1ccc(C)cc1NC(=O)NCc1ccccn1	2.13	
COc1cccc(CNC(=O)Cc2csc3nc(-c4ccccc4)cn23)c1	-4.57	
O=C1c2ccccc2C(=O)N1CCc1nn[nH]n1	4.43	
COCCNc1ccnc(-c2cccc(NS(C)(=O)=O)c2)n1	-11.8	
CCCNc1ncnc2c1c(-c1ccccc1)cn2-c1ccc(OCC)cc1	-8.19	

Structure (SMILES)	activity change, negative = decrease [%]	Potency
CCN1CCN(C(=O)c2cc3cc4ccc(OC)cc4nc3s2)CC1	-7.15	
O=C(CCS(=O)(=O)c1ccccc1)N(Cc1cccnc1)c1nc2c(F)cccc2s1	1.43	
COc1ccccc1CN1CCC(CNC(=O)c2cnn(-c3ccccc3Cl)c2C2CCN(C(=O)OC(C)(C)C)CC2)CC1	-15.9	
CCc1ccc(CNC(=O)c2ccc(CS(=O)c3ccc(Br)cc3)o2)cc1 (stereo unspecified)	-8.58	
Cc1cc(Nc2ccccc2)nc(N)n1	1.59	
O=C(O)C1CCN(c2ccc([N+](=O)[O-])cc2[N+](=O)[O-])CC1	9.45	
CCSc1ncnc2c(C#N)c3n(c12)CCCCC3	-3.57	
COc1ccccc1-c1ccnc2[nH]n(-c3ccccc3)c(=O)c12	-12.9	
COc1cc(OC)c2c(-c3cccc(-c4cccc(N)c4)c3)cc(=O)oc2c1		11.2 µM [quencher] (active)
CSC(=S)N/N=C/c1c[nH]c2ccccc12		12.6 µM [quencher] (active)
COc1ccccc1-c1c(C)nn2c(C)c(C(C)=O)cnc12	3.82	
Cc1cc(C)cc(NC(=S)NCCc2c[nH]c3ccccc23)c1		15.8 µM [quencher] (active)
COc1ccccc1Nc1c2c(nc3ccc(NC(=O)/C=C/c4cc(OC)c(OC)c(OC)c4)cc13)CCCC2		10 µM [quencher] (active)
O=C(NC(=S)Nc1cccc2c(O)cccc12)c1cccc(Br)c1		11.2 µM [quencher] (active)
CCOc1ccc(N(CC)C(=O)c2noc3c2COc2ccc(C)cc2-3)cc1	-0.276	
Cc1c(NC(=O)C(C)(C)C)cccc1-c1nc2ccccc2s1	-15.3	
COc1ccc(CCNC(=O)c2ccc(CSCc3ccc(C)cc3)o2)cc1OC	-12.2	
C[n+]1ccc(/C=C/c2c[nH]c3ccccc23)cc1	-26.9	
O=C(Cn1cc(SCc2ccccc2)c2ccccc21)N1CCCCC1	-27.8	
CCSc1nc(-c2ccc(OC)cc2)cc(-c2ccc(OC)cc2)c1C#N	-20.3	
CC1CCC(N2CC(=O)N(CCC3=CCCCC3)C(c3ccc(F)cc3)C2=O)CC1 (stereo unspecified)	0.383	
Cc1ccc(C(=O)NCCSc2c(C)[nH]c3ccccc23)cc1C		12.6 µM [quencher] (active)
Cc1ccc(Oc2c(C(F)(F)F)oc3c(CN4CCCCC4)c(O)ccc3c2=O)cc1	2.89	
Cc1ccc(C)c(CNC(=O)c2cc3ccccn3n2)c1	-15.9	
Cc1nc2cc3c(cc2s1)OCO3	-5.34	
